Laboratory results taken from PubChem BioAssay.
Several values for one entry are separate records, joined by “and”; a condition that tells them apart may be missing. Equal entries are not always repeated. Records with an inconclusive call do not appear. Activity calls are given as the source filed them.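 How the source made its calls, unless noted: active means normalized viability below 100% at a tested concentration; inactive means the rest.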

Columns and labels:
[1] = liver-stage malaria parasite growth inhibition, primary screen, cell-based, HepG2, luciferase luminescence, HepG2 viability (AID 624349; in the data active means parasite load remaining mostly below about 12%, no sharp cut-off; inactive means mostly above about 10%;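 further: 100% = mean of DMSO negative control wells on the same plate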); settings: P. berghei liver stage in HepG2, luciferase luminescence, concentration not given here; parasite load remaining: stronger effect = lower value; viability: measured here: HepG2 viability without parasites
[2] = stimulators of nuclear beta-catenin in C2C12, primary screen, imaging, WNT3A-conditioned medium, mouse C2C12, NPC library (AID 1117326; in the data active means nuclear beta-catenin stimulation mostly above about 4.2%, no sharp cut-off; inactive means mostly below about 10%); settings: stronger effect = higher value
[3] = stimulators of insulin release from INS-1E, primary screen, cell-based, 5 mM glucose, NPC library (AID 1117329;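 active means compound raises insulin release from rat beta cells at 5 mM glucose, no numeric limit stated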); settings: rat INS-1E insulin secretion, at 10 µM, stronger effect = higher value
[4] = growth inhibition of GSK3B-pretreated HCT116 cells – cell-based, CellTiter-Glo, 0.2 to 20 µM (AID 1117336;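 active means compounds lowering colon cancer cell viability after pretreatment blocking the GSK3B kinase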); settings: HCT116 viability after GSK3B inhibitor, at 20 µM, stronger effect = higher value
[5] = inhibition of endothelial tube formation, primary screen, imaging, VEGF stimulated, CD31 staining, tube area, NPC library (AID 1117340;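 active means compound that reduces growth-factor-driven endothelial tube area in a mixed cell culture, no cutoff stated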); settings: VEGF-stimulated ADSC/ECFC co-culture, at 10 µM, stronger effect = higher value
[6] = glucagon-like peptide 1 release enhancers, primary assay, NCI-H716 cell line, NPC library (AID 1117341;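 active means compound raises GLP1 secretion from the human gut endocrine cells, with no numeric limit stated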); settings: NCI-H716 cells, at 10 µM, stronger effect = higher value
[7] = HCT116 colon cancer cell growth inhibition, primary screen, CellTiter-Glo luminescence, NPC library (AID 1117342;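 active means compounds that lower survival of HCT116 colon cancer cells in the luminescence readout, no numeric limit stated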); settings: at 20 µM (top of the series)
[8] = CellTiter-Glo luminescent readout of SW480 viability loss, NPC library primary (AID 1117343;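 active means compounds that lower viability of the colon cancer cells in the luminescence readout, with no numeric limit stated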); settings: CellTiter-Glo luminescence; at 20 µM (top of the series) unless noted
[9] = decreased DLD-1 cellular survival, CellTiter-Glo luminescent readout, NPC compound collection, primary HTS (AID 1117346;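 active means compounds that lower survival of DLD-1 colon cancer cells in the luminescence readout, no cutoff given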); settings: DLD-1 viability, CellTiter-Glo luminescence; at 20 µM (top of the series)
[10] = growth inhibition of DIPG glioma cells, dose response, cell-based, JHH-DIPG-1, MIPE4.0, CellTiter-Glo, qHTS (AID 1347062; cut-off not given, nearly all actives have AC50 up to about 27 µM;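 on AC50: cells exposed to compound for two days before readout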); settings: JHH-DIPG-1 viability, CellTiter-Glo ATP luminescence
[11] = growth inhibition of DIPG glioma cells, dose response, cell-based, SU-DIPG-IV, MIPE4.0, CellTiter-Glo, qHTS (AID 1347063; cut-off not given, nearly all actives have AC50 up to about 30 µM;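 further: compound exposure lasted 48 hours before the viability readout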); settings: SU-DIPG-IV viability, CellTiter-Glo ATP luminescence
[12] = viability loss in pontine glioma line – cell-based, SU-DIPG-XXV, MIPE5.0, CellTiter-Glo, qHTS, dose response (AID 1347065; cut-off not given, nearly all actives have AC50 up to about 26 µM;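 further: cells exposed to compound for 48 hours before ATP readout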); settings: CellTiter-Glo ATP luminescence
[13] = sensitizers of A549 cells to miR-34 induction, primary screen, imaging, A549 dox-inducible miR-34, nuclei and caspase counts (AID 1347080;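 active means compounds whose cell count with miR-34 switched on is under 0.7 times the count with it off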); settings: A549 miR-34 inducible, Hoechst nuclei count, 48 h
[14] = survival rescue of mitochondrial mutant cells in low glucose, primary screen, MELAS cybrids, Rieske KO mouse fibroblasts, CellTiter-Glo (AID 1508586;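 active means mean z-score across replicates of 1.96 or higher in either the MELAS or the Rieske mutant cell line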;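 further: z relative to plate mean and SD of compound and empty wells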)
[15] = ovarian cancer cell viability with rucaparib, profiling panel, oncology-focused library, rucaparib conditional (AID 1508598); settings: patient-derived ovarian cancer cells, CellTiter-Glo viability, 144 h, stronger effect = lower value
[16] = viability rescue of complex I mutant cybrids, primary screen, cell-based, galactose medium, ATP luminescence (AID 1645843;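 active means z-score of at least 1.8 in each of two replicates, scored against plate mean and spread of sample wells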;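 further: positive z means more ATP and so rescue of galactose-driven cybrid death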); settings: complex I mutant cybrid cells, 72 h, stronger effect = higher value
[17] = JHH-DIPG-1 glioma cell viability, MIPE5.0 library, CellTiter-Glo luminescence, qHTS (AID 1347067; cut-off not given, nearly all actives have AC50 up to about 26 µM;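 further: cells exposed to compound for 48 hours before readout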); settings: JHH-DIPG-1 glioma viability, CellTiter-Glo ATP luminescence
[18] = SU-DIPG-XXV glioma cell viability, MIPE5.0 library, qHTS (AID 1347068; cut-off not given, nearly all actives have IC50 up to about 30 µM)
[19] = SU-DIPG-VI glioma cell viability, MIPE4.0 library, CellTiter-Glo luminescence, qHTS (AID 1347066; cut-off not given, nearly all actives have AC50 up to about 30 µM;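 further: cells exposed to compound for 48 hours before readout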); settings: CellTiter-Glo ATP luminescence
[20] = MELAS cybrid survival, CellTiter-Glo 48 h, stronger effect = higher value
[21] = Rieske KO mouse fibroblast survival, CellTiter-Glo 72 h

C#Cc1cccc(Nc2ncnc3cc(OCCOC)c(OCCOC)cc23)c1
2.01 (active) and 0.197: z-score [14, 20]
-0.563 and 2.07: z-score [14, 21]
168%: viability [1]
1.12: fold change ([13]; measured here: relative caspase fold change +Dox/-Dox)
active: viability decrease [4] 72.1% | inhibition of viability [7] 59.4% | viability decrease (inhibition) [9] 83.4% | AC50 [10] 7.43 µM | AC50 [11] 7.43 µM | AC50 [12] 7.42 µM | viability ([15]; at 0.000305 µM, OCI-P5x cells, without rucaparib) 93.6% | viability ([15]; at 0.00122 µM, OCI-P5x cells, without rucaparib) 96.4% | viability ([15]; at 0.0195 µM, OCI-P5x cells, without rucaparib) 97.9% | viability ([15]; at 0.0781 µM, OCI-P5x cells, without rucaparib) 99% | viability ([15]; at 0.313 µM, OCI-P5x cells, without rucaparib) 91.2% | viability ([15]; at 1.25 µM, OCI-C5x cells, with rucaparib 10 µM, 100% = cells with rucaparib alone) 76% | viability ([15]; at 1.25 µM, OCI-C5x cells, without rucaparib) 91.8% | viability ([15]; at 1.25 µM, OCI-P5x cells, without rucaparib) 83% | viability ([15]; at 5 µM, OCI-C5x cells, with rucaparib 10 µM, 100% = cells with rucaparib alone) 39.7% | viability ([15]; at 5 µM, OCI-C5x cells, without rucaparib) 62.2% | viability ([15]; at 5 µM, OCI-P5x cells, with rucaparib 20 µM, 100% = cells with rucaparib alone) 76.9% | viability ([15]; at 5 µM, OCI-P5x cells, without rucaparib) 66.3%
5640: cell count ([13]; measured here: total cells without miR-34 induction)
inactive: parasite load remaining [1] 380% | nuclear beta-catenin stimulation ([2]; at 10 µM) 1.3% | insulin secretion stimulation [3] 1.8% | tube area decrease [5] -49.7% | GLP1 secretion stimulation [6] 1.7% | viability decrease (inhibition) [8] 34.2% | fold change ([13]; stronger effect = lower value, cell number ratio, induced over uninduced) 0.807 | viability ([15]; at 0.000305 µM, OCI-C5x cells, with rucaparib 10 µM, 100% = cells with rucaparib alone) 108% | viability ([15]; at 0.000305 µM, OCI-C5x cells, without rucaparib) 109% | viability ([15]; at 0.000305 µM, OCI-P5x cells, with rucaparib 20 µM, 100% = cells with rucaparib alone) 121% | viability ([15]; at 0.00122 µM, OCI-C5x cells, with rucaparib 10 µM, 100% = cells with rucaparib alone) 105% | viability ([15]; at 0.00122 µM, OCI-C5x cells, without rucaparib) 109% | viability ([15]; at 0.00122 µM, OCI-P5x cells, with rucaparib 20 µM, 100% = cells with rucaparib alone) 142% | viability ([15]; at 0.00488 µM, OCI-C5x cells, with rucaparib 10 µM, 100% = cells with rucaparib alone) 109% | viability ([15]; at 0.00488 µM, OCI-C5x cells, without rucaparib) 104% | viability ([15]; at 0.00488 µM, OCI-P5x cells, with rucaparib 20 µM, 100% = cells with rucaparib alone) 111% | viability ([15]; at 0.00488 µM, OCI-P5x cells, without rucaparib) 101% | viability ([15]; at 0.0195 µM, OCI-C5x cells, with rucaparib 10 µM, 100% = cells with rucaparib alone) 105% | viability ([15]; at 0.0195 µM, OCI-C5x cells, without rucaparib) 101% | viability ([15]; at 0.0195 µM, OCI-P5x cells, with rucaparib 20 µM, 100% = cells with rucaparib alone) 122% | viability ([15]; at 0.0781 µM, OCI-C5x cells, with rucaparib 10 µM, 100% = cells with rucaparib alone) 102% | viability ([15]; at 0.0781 µM, OCI-C5x cells, without rucaparib) 106% | viability ([15]; at 0.0781 µM, OCI-P5x cells, with rucaparib 20 µM, 100% = cells with rucaparib alone) 135% | viability ([15]; at 0.313 µM, OCI-C5x cells, with rucaparib 10 µM, 100% = cells with rucaparib alone) 101% | viability ([15]; at 0.313 µM, OCI-C5x cells, without rucaparib) 104% | viability ([15]; at 0.313 µM, OCI-P5x cells, with rucaparib 20 µM, 100% = cells with rucaparib alone) 109% | viability ([15]; at 1.25 µM, OCI-P5x cells, with rucaparib 20 µM, 100% = cells with rucaparib alone) 101% | z-score [16] 1.06
-0.8%: nuclear beta-catenin stimulation ([2]; stimulation, at 2 µM)
4550: cell count ([13]; measured here: total cells with miR-34 induction, stronger effect = lower value)

Clc1cccc(C(c2ccc3nc[nH]c3c2)n2ccnc2)c1 (stereo not drawn)
inactive: nuclear beta-catenin stimulation ([2]; at 10 µM) 0.3% | insulin secretion stimulation [3] 1.6% | viability decrease [4] 11.8% | tube area decrease [5] 19.4% | GLP1 secretion stimulation [6] 0.1% | inhibition of viability [7] 43.2% | viability decrease (inhibition) [8] 44.6% | viability decrease (inhibition) [9] 33.5% | outcome [12] | outcome [17] | outcome [18]
-0.6%: nuclear beta-catenin stimulation ([2]; stimulation, at 2 µM)

COc1cc(NCc2ccc3nc(N)nc(N)c3c2C)cc(OC)c1OC
71.7%: nuclear beta-catenin stimulation ([2]; stimulation, at 2 µM)
inactive: insulin secretion stimulation [3] 3.6% | GLP1 secretion stimulation [6] 2.9%
active: nuclear beta-catenin stimulation ([2]; at 10 µM) 40.4% | viability decrease [4] 105% | tube area decrease [5] 60.1% | inhibition of viability [7] 94.9% | viability decrease (inhibition) [8] 142% | viability decrease (inhibition) [9] 70.6% | AC50 [10] 18.7 µM | AC50 [12] 2.95 µM | AC50 [19] 20.9 µM | AC50 [17] 2.63 µM

CN1C[C@H]2c3ccccc3Oc3ccc(Cl)cc3[C@@H]2C1
inactive: nuclear beta-catenin stimulation ([2]; at 10 µM) 0.7% | insulin secretion stimulation [3] 9% | viability decrease [4] 30.4% | tube area decrease [5] 28.3% | GLP1 secretion stimulation [6] 4.4% | inhibition of viability [7] 39.3% | viability decrease (inhibition) [9] 34.3% | outcome [10] | outcome [11] | outcome [19] | z-score [14, 20] 0.874
0.408: z-score [14, 21]
-0.7%: nuclear beta-catenin stimulation ([2]; stimulation, at 2 µM)
active: viability decrease (inhibition) [8] 80.6%

O=C(O)c1c(Cl)c(Cl)c(Cl)c(Cl)c1-c1c2cc(I)c(=O)c(I)c-2oc2c(I)c(O)c(I)cc12
inactive: nuclear beta-catenin stimulation ([2]; at 10 µM) -2.4% | insulin secretion stimulation [3] -1.2% | tube area decrease [5] 23.9% | GLP1 secretion stimulation [6] -4.3%
-0.6%: nuclear beta-catenin stimulation ([2]; stimulation, at 2 µM)
active: viability decrease [4] 96.7% | inhibition of viability [7] 91.6% | viability decrease (inhibition) [8] 90.7% | viability decrease (inhibition) [9] 73.4% | AC50 [12] 3.32 µM | AC50 [17] 8.33 µM
